Consider 19 compounds from PubChem BioAssay (NCI).

Each structure is given as a SMILES string. This is part of a sample that, as a whole, favours compounds with a hit. Of some 83,000 tested, about 20% had one in any assay.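 Compound tested at a single concentration for 48 hours in 96-well plates; a percent growth value below 10 was scored as active.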 Values without a mark were called inactive. Calls of active or inactive are those of the source.

Some test systems named below: DU-145 prostate; MALME-3M melanoma; MDA-MB-231 breast; RXF 393 renal; SF-268 CNS; SF-295 CNS; SF-539 CNS; UACC-257 melanoma; M14 melanoma.
Assay in all cases: NCI-60 one-dose screen, 48 h (100 = growth as untreated, 0 = no growth, -100 = all killed)
Settings in all cases: 10 µM

With `Cc1cc2c(c(O)c1Br)-c1ncoc1C(=O)[C@]1(C)CC[C@H](C(C)C)[C@H]21`, the growth with DU-145 prostate was 54%; in the assay on MALME-3M melanoma, 31%; with MDA-MB-231 breast, 48.9%; in the assay with RXF 393 renal, 60.6%; in the assay on SF-268 CNS it was 49.4%; in the assay on SF-295 CNS, 22.9%. Further, the values for the growth with SF-539 CNS, in the assay on UACC-257 melanoma and in the assay on M14 melanoma were 14.3%, 15.1% and 18.9%, respectively.
For `COc1ccc(-c2nc(S(=O)(=O)c3ccc(C)cc3)c(S(=O)(=O)CC(=O)N(C)Cc3ccccc3)o2)cc1`, the growth in the assay with DU-145 prostate was 35.5%; with MALME-3M melanoma, 16.7%; in the assay on MDA-MB-231 breast, 2.89% (active); in the assay with RXF 393 renal, -54.4% (active); in the assay with SF-268 CNS it was 64.8%; in the assay with SF-295 CNS it was 78.5%. Besides, the growth in the assay on SF-539 CNS was 36.8%; in the assay with UACC-257 melanoma, 67.9%; with M14 melanoma it was 35.7%.
As to `C=C(C)[C@@H]1CC[C@]2(COP(=O)(OCC)OCC)CC[C@]3(C)[C@H](CC[C@@H]4[C@@](C)(CCCN)[C@H](C(=C)C)CC[C@]43C)[C@@H]12`, the growth was 38% in the assay with DU-145 prostate; 15.7% in the assay on MALME-3M melanoma; 21.9% in the assay on MDA-MB-231 breast; 6.32% (active) in the assay with RXF 393 renal; 42% with SF-268 CNS; 24.7% with SF-295 CNS. Besides, the figures for the growth with SF-539 CNS, in the assay on UACC-257 melanoma and in the assay on M14 melanoma were 19%, 20.5% and 18.2%, respectively.
For `O=C(NCCCCC(c1ccc(F)cc1)c1ccc(F)cc1)NCCCc1cccnc1`, the growth was 22% in the assay on DU-145 prostate; -13% (active) with MALME-3M melanoma; 44.8% in the assay on MDA-MB-231 breast; 30.8% with RXF 393 renal; 52.4% in the assay on SF-268 CNS; 18.5% in the assay on SF-295 CNS. Also, the growth with SF-539 CNS is 0.987% (active); in the assay with UACC-257 melanoma, 25.8%; in the assay with M14 melanoma, -20.2% (active).
Consider `C=CC(=O)Nc1nc(-c2cccc(NS(=O)(=O)c3cccc4c(N(C)C)cccc34)c2)cs1`, for which the growth with DU-145 prostate was 3.39% (active); in the assay on MALME-3M melanoma it was -76.1% (active); with MDA-MB-231 breast it was -63.8% (active); in the assay with RXF 393 renal, -98.7% (active); in the assay on SF-268 CNS it was 0.14% (active); in the assay on SF-295 CNS, 37.8%. The growth in the assay with SF-539 CNS was -100% (active); in the assay on UACC-257 melanoma, -29.3% (active); with M14 melanoma it was -78.7% (active).
Take `c1ccc(C(=C(c2ccc(OCCN3CCCCC3)cc2)c2ccc(OCCN3CCCCC3)cc2)C2CCCC2)cc1`: the growth in the assay on DU-145 prostate is -45.2% (active); with MALME-3M melanoma it was -95.2% (active); in the assay with MDA-MB-231 breast, -94.4% (active); with RXF 393 renal, 29.1%; with SF-268 CNS, -61% (active); with SF-295 CNS it was -63.8% (active). Moreover, the growth in the assay on SF-539 CNS was -96.4% (active); in the assay on UACC-257 melanoma, -34.2% (active); in the assay on M14 melanoma, -44.4% (active).
Turning to `CC(=O)Nc1nc(-c2ccc(N3CCN(C)CC3)c(NS(=O)(=O)c3ccc(C(F)(F)F)cc3)c2)cs1`, the growth in the assay with DU-145 prostate is 23.3%; in the assay on MALME-3M melanoma, 38.1%; in the assay on MDA-MB-231 breast it was 24.2%; in the assay with RXF 393 renal, -47% (active); in the assay with SF-268 CNS it was 41.1%; in the assay with SF-295 CNS, 46%. Also, the growth in the assay on SF-539 CNS was -86.4% (active); in the assay on UACC-257 melanoma it was 49.5%; in the assay with M14 melanoma, -3.51% (active).
`Cc1ccc(-c2nc3ccc(C(=O)N=Nc4c(O)[nH]c5ccc(Br)cc45)cc3[nH]2)cc1`: the growth is 17.2% in the assay on DU-145 prostate; 90.5% with MALME-3M melanoma; 23% in the assay on MDA-MB-231 breast; 66.1% with RXF 393 renal; 44.3% in the assay on SF-268 CNS; 93.6% in the assay with SF-295 CNS. The growth with SF-539 CNS was 86.4%; with UACC-257 melanoma, 99.7%; in the assay on M14 melanoma, 55.8%.
For the compound `O=C(Nc1ccncc1)c1ccc(-n2c(=O)[nH]c3ccccc3c2=O)cc1`, the growth in the assay with DU-145 prostate was 100%; with MALME-3M melanoma, 96.3%; in the assay with MDA-MB-231 breast, 98.2%; with RXF 393 renal, 88.9%; in the assay on SF-268 CNS, 110%; in the assay on SF-295 CNS, 95.6%. The growth with SF-539 CNS is 98.8%; with UACC-257 melanoma, 109%; with M14 melanoma, 97.4%.
In the case of `CN1CCN(c2ccc(Nc3nc(NCCCNC(=O)C4CCCCC4)c4sccc4n3)cc2)CC1`, the growth in the assay with DU-145 prostate is 67.5%; with MALME-3M melanoma, -97.1% (active); with MDA-MB-231 breast, 39%; in the assay with RXF 393 renal, -36% (active); in the assay on SF-268 CNS, 62.2%; in the assay on SF-295 CNS, 38.4%. Also, the values for the growth with SF-539 CNS, with UACC-257 melanoma and with M14 melanoma were -77.9% (active), -30.7% (active) and -8.5% (active), respectively.
Consider `Cc1ccc(-c2nc3ccc(C(=O)N=Nc4c(O)[nH]c5ccc(Cl)cc45)cc3[nH]2)cc1`, for which the growth with DU-145 prostate was 6.16% (active); in the assay with MALME-3M melanoma it was -28.7% (active); in the assay on MDA-MB-231 breast, -73% (active); with RXF 393 renal it was -68% (active); with SF-268 CNS, -33.4% (active); in the assay on SF-295 CNS, 10.1%. The results for the growth with SF-539 CNS, in the assay on UACC-257 melanoma and in the assay with M14 melanoma were 33.2%, 81.7% and 6.09% (active), respectively.
Turning to `CN(C)c1cccc2c(S(=O)(=O)Nc3cccc(-c4csc(NC(=O)CCCCCN5CCN(c6cc7c(cc6F)C(=O)N(C6CCC(=O)NC6=O)C7=O)CC5)n4)c3)cccc12` (stereo unspecified), the growth was 97.2% in the assay on DU-145 prostate; 87.1% in the assay on MALME-3M melanoma; 98% in the assay on MDA-MB-231 breast; 89.7% in the assay on RXF 393 renal; 91.4% in the assay with SF-268 CNS; 91.8% in the assay with SF-295 CNS. Also, the values for the growth in the assay with SF-539 CNS, in the assay with UACC-257 melanoma and with M14 melanoma were 78.5%, 82% and 97.3%, respectively.
In the case of `CN1CCN(c2ccc(Nc3nc(NCCCNC(=O)c4ccc(F)cc4)c4sccc4n3)cc2)CC1`, the growth in the assay on DU-145 prostate was 75.5%; in the assay with MALME-3M melanoma, -72.3% (active); with MDA-MB-231 breast it was 58.1%; with RXF 393 renal, 10.8%; in the assay with SF-268 CNS, 74.6%; in the assay with SF-295 CNS, 79.9%. The growth with SF-539 CNS is -90% (active); with UACC-257 melanoma, -26.7% (active); in the assay on M14 melanoma, -7% (active).
With `C#Cc1ccc(S(=O)(=O)Nc2cccc(-c3csc(NC(C)=O)n3)c2)cc1`, the growth was 82.6% in the assay on DU-145 prostate; 78.7% in the assay with MALME-3M melanoma; 84.5% in the assay on MDA-MB-231 breast; 88.4% in the assay with RXF 393 renal; 87.3% in the assay on SF-268 CNS; 66.1% in the assay on SF-295 CNS. In addition, the growth in the assay with SF-539 CNS is 90.3%; in the assay with UACC-257 melanoma, 80%; in the assay on M14 melanoma, 92.4%.
For the compound `COc1ccc2[nH]c(O)c(N=NC(=O)c3cc(-c4ccc(C)cc4)nc4ccccc34)c2c1`, the growth with DU-145 prostate is 90.8%; with MALME-3M melanoma it was 103%; with MDA-MB-231 breast, 98.3%; with RXF 393 renal, 92.4%; in the assay with SF-268 CNS, 80.2%; with SF-295 CNS, 108%. For the same compound, the growth in the assay with SF-539 CNS was 92.3%; in the assay with UACC-257 melanoma, 91.2%; with M14 melanoma it was 99.1%.
With `O=c1[nH][nH]c(Nc2ccccc2)c1N=Nc1ccc(F)cc1`, the growth with DU-145 prostate is 102%; in the assay with MALME-3M melanoma, 116%; in the assay with MDA-MB-231 breast, 86.6%; in the assay with RXF 393 renal it was 83.1%; in the assay with SF-268 CNS it was 81.5%; in the assay with SF-295 CNS, 111%. Besides, the growth was 92.8% with SF-539 CNS, 127% with UACC-257 melanoma and 107% in the assay on M14 melanoma.
For `O=C(Cn1cc(CSc2nnc3oc4ccccc4n23)nn1)Nc1cccc(Cl)c1`, the growth was 85.6% in the assay on DU-145 prostate; 72.8% in the assay with MALME-3M melanoma; 63.4% with MDA-MB-231 breast; 76.8% with RXF 393 renal; 71.8% in the assay with SF-268 CNS; 66.8% in the assay on SF-295 CNS. Besides, the growth in the assay with SF-539 CNS is 70.6%; in the assay on UACC-257 melanoma it was 71%; with M14 melanoma it was 87.8%.
For `O=C(CS(=O)(=O)c1oc(-c2ccc(Cl)cc2)nc1S(=O)(=O)c1ccccc1)N1CCCC1`, the growth in the assay with DU-145 prostate is -100% (active); in the assay on MALME-3M melanoma, -99.2% (active); in the assay with MDA-MB-231 breast it was -88.3% (active); in the assay with RXF 393 renal it was -97.8% (active); in the assay on SF-268 CNS, 74.5%; with SF-295 CNS, 80.8%. The growth in the assay with SF-539 CNS was -78.6% (active); with UACC-257 melanoma, -77.8% (active); in the assay with M14 melanoma, -31.5% (active).
Take `CC(C)C(=O)Nc1ccc(C(=O)NC(=S)Nc2ccc(C(=O)O)cc2)cc1`: the growth in the assay on DU-145 prostate was 110%; in the assay with MALME-3M melanoma, 97%; with MDA-MB-231 breast, 104%; in the assay with RXF 393 renal it was 111%; in the assay with SF-268 CNS, 93.9%; in the assay with SF-295 CNS it was 95.3%. The growth is 95.3% in the assay with SF-539 CNS, 128% in the assay with UACC-257 melanoma and 105% in the assay on M14 melanoma.
